CHT allo act: CHT positive allosteric modulators, primary screen, cell-based, membrane potential dye, choline EC20; High affinity choline transporter 1 (Homo sapiens), Q9GZV3; B-score at 10 µM; 310,000 compounds, 0.49% hits; CHT-expressing cells; active compounds read high; LV-AA mutant CHT in HEK293 cells; AID 488977, 2010;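 active means initial fluorescence not abnormally high and integrated response B-score, plate-corrected, over 3 SD above library mean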
CHT inh: inhibitors of human choline transporter CHT; 310,000 compounds, 0.86% hits; AID 488975, 2010; B-score at 10 µM; CHT-expressing cells, membrane potential dye, choline response; active compounds read low;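 active means B-score over 3 SD under the library average, and starting fluorescence ratio not unusually high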;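 further: choline stimulus applied at its EC90 after an EC20 pre-addition; B-score computed on integrated fluorescence ratio after choline addition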
PGE2 EP2 inh: human EP2 receptor antagonists, primary screen, TR-FRET cAMP, C6 glioma cells. C6 glioma cells expressing human EP2; cells stimulated with saturating PGE2. 260,000 compounds, 0.52% hits. inhibition, % at 25 µM;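 active means percent inhibition above 40 after rounding to a whole number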;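 further: rat C6 glioma host cells with rolipram phosphodiesterase inhibitor present; the protocol text gives 20 µM as final concentration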
Target sequence (P43116 whole entry, looked up): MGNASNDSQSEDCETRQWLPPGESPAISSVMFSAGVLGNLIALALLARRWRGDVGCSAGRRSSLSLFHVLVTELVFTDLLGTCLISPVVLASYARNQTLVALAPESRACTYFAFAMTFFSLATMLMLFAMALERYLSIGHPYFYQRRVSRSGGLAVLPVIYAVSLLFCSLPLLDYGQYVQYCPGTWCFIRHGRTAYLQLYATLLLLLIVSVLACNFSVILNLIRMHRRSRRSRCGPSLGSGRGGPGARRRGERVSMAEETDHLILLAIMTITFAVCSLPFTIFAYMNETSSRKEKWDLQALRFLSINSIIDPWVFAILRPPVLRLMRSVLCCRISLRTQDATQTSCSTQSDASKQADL
EP2 modulator: EP2 receptor modulators, cAMP readout, primary screen, cell-based, HTRF cAMP, PGE2 stimulation. 260,000 compounds, 0.83% hits. EP2-expressing cells, cAMP HTRF FRET, PGE2 co-stimulation. AID 940, 2007. induction, % at 25 µM. Prostaglandin E2 receptor EP2 subtype (Homo sapiens), P43116;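 active means compounds whose cAMP rise, as percent of the full-agonist control response, exceeds 60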;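 further: rat C6 glioma line stably carrying human EP2 under a CMV promoter; the protocol text gives 20 µM as final concentration; 100% = response of wells given 1 µM PGE2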
An asterisk follows results filed as active; i = inactive; / = no result shown; ! = a repeat was not active. Shown are actives, neighbours in structure and some others; about 2.1% of the full set was active somewhere.

SMILES | CHT allo act | CHT inh | PGE2 EP2 inh | EP2 modulator
CC(C)c1ccc(S(=O)(=O)/N=C2/C=C(Sc3ncn[nH]3)C(=O)c3ccccc32)cc1 | i | i | 121.8* | -27.2
C=C(C)CC(Nc1ccco1)c1ccccc1C (configuration not stated) | / | / | 5.3 | 61.2*
O=C1c2cccc3c([N+](=O)[O-])ccc(c23)C(=O)N1c1nccs1 | i | i | 55.5* | -26.0
CCOc1cccc(C(=O)Nc2cc(NC(=O)c3ccco3)ccc2OC)c1 | / | / | 9.8 | -18.7
CC1(C)CC[C@]2(CO)[C@@H](O)C[C@]3(C)C(=CCC4[C@@]5(C)CC[C@H](O)C(C)(C)C5CC[C@]43C)[C@@H]2C1 (some centres not stated) | i | i | 52.6* | /
C=CCNC(=O)CN(c1ccc2c(c1)OCO2)S(C)(=O)=O | / | / | 7.7 | -4.6
COc1ccc(/C(O)=C2/C(=O)C(=O)NC2c2ccc(F)cc2)cc1OC (configuration not stated) | / | / | 12.7 | 70.0*
O=[N+]([O-])c1ccccc1CSc1nnc2ccccn12 | i | i | 1.7 | -10.6
COc1cccc(CN2CCN(C(=O)c3ccc(CN4CCCCC4)o3)[C@@H](C)C2)c1 | / | / | / | -20.7
NCOC(=O)Cc1ccc(Br)cc1 | / | / | 54.5* | 10.4
COc1ccc2[nH]c3c(N4CCN(Cc5ccc6c(c5)OCO6)CC4)ncnc3c2c1 | i | i | 60.5* | -80.0
Cc1cc(C)c2c(=O)n(CC(=O)Nc3ccc(Cl)cc3)sc2n1 | i | i | 98.2* | -78.9
Cc1[nH]n(-c2ccccc2)c(=O)c1C(c1ccc(O)c([N+](=O)[O-])c1)c1c(C)[nH]n(-c2ccccc2)c1=O | i | -6.12* | 19.2 | /
CCOc1ccc2[nH]c(=O)c(CN(Cc3cccs3)C(CC)c3nnnn3C3CCCC3)cc2c1 (configuration not stated) | / | / | 5.9 | 62.5*
O=Nc1c(O)n(Cc2ccccc2)c2ccccc12 | i | i | 5.9 | 41.0
CCOc1ccc2c(ccc(/C=C/c3cc(C)c4cccnc4c3O)[n+]2C)c1 | / | / | 51.8* | 49.6
Oc1c(Br)cc(Br)cc1CN(Cc1cc(Br)cc(Br)c1O)C1CCCCC1 | / | / | 40.1* | -25.6
O=C(c1ccccn1)N1N=C2/C(=C/c3ccccc3)CCCC2C1c1ccccc1 (configuration not stated) | i | i | 10.2 | 53.4
CCOC(=O)C1=C(c2ccccc2)NC(SCC(=O)NC2CCCCC2)=C(C#N)C1c1ccco1 (configuration not stated) | i | i | 71.4* | 27.1
CCOc1ccc2nc3cc(NCc4ccco4)ccc3c(N)c2c1 | / | / | 34.2 | -95.3
CC[N+]1(CC)Cc2cc3ccccc3c(Cl)c2C1 | / | / | 9.2 | -14.4
N#[N+]c1ccc(Nc2ccccc2)cc1 | / | / | 42.6* | 28.4
Cc1cc2cccc(C)c2nc1SCC(=O)NC(C)(C)C | / | / | 8.8 | 50.6
Cc1[nH]nc2c1C(c1ccc(-c3ccccc3C#N)o1)C(C#N)=C(N)O2 (configuration not stated) | i | i | 63.2* | -33.4
CC(CCC(=O)O)[C@H]1CCC2C3CC[C@@H]4C[C@H](O)CC[C@]4(C)C3C=C[C@@]21C (some centres not stated) | / | / | 7.0 | 37.8
SMILES | CHT allo act | CHT inh | PGE2 EP2 inh | EP2 modulator
O=C(c1ccccc1[N+](=O)[O-])N1CCCN(C(=O)c2ccccc2[N+](=O)[O-])CC1 | i | i | 4.4 | 57.4
Cc1cc(N2CCC(C)CC2)n2nc(C)c(-c3ccccc3)c2n1 | i | i | 9.2 | 48.3
CCC(c1nnnn1C1CCCCC1)N(Cc1ccc(C)cc1)Cc1cc2cccc(C)c2[nH]c1=O (configuration not stated) | / | / | 9.0 | 66.2*
COC(=O)CC1=C(C(=O)OC)C(c2cccc(F)c2)C(C#N)=C(N)O1 (configuration not stated) | / | / | 6.4 | -18.1
Cc1cc(C)c2c(=O)n(CC(=O)Nc3cccc(F)c3)sc2n1 | i | i | 84.0* | -53.8
O=C(CNCc1ccco1)Nc1ccccc1F | / | / | 11.2 | -6.5
N#Cc1cc(-c2ccccc2)oc1/N=C/c1ccccc1O | i | i | 16.0 | -13.8
Clc1cccc(Cl)c1C(Nc1nncs1)Nc1nncs1 | / | / | 52.0* | 15.4
CC1(C)Cc2c(sc3[nH]c(=S)n(Cc4ccco4)c(=O)c23)CO1 | i | i | 40.3* | 37.3
CC(C)(C)C1CCC2(CC1)CCN(CCCN1CCOCC1)CC2 | / | / | 44.0* | 7.3
Oc1cc(-c2ccccc2)c2ccccc2c1 | i | i | 6.8 | 60.7*
COc1ccccc1C(c1nnnn1C(C)(C)C)N1CCCc2ccccc21 (configuration not stated) | i | i | 10.2 | 67.5*!
Cc1ccc(C2c3c(C)nn(-c4ccc([N+](=O)[O-])cc4)c3N=C3C(=O)Nc4ccccc4N32)cc1 (configuration not stated) | i | -6.25* | 2.6 | 14.6
CCOC(=O)c1sc(NC(=O)CN2CCCC2)c(C(=O)OCC)c1C | i | i | / | 37.1
CCN1/C(=C/c2ccc3cc(C)cc(C)c3[n+]2CC)Sc2cc(C)ccc21 | / | / | 110.2* | -49.0
Cc1cc(NCCCn2ccnc2)n2nc(C)c(-c3ccc(Cl)cc3)c2n1 | i | -5.1* | 9.6 | -18.5
c1ccc2c(c1)C(=Nc1ccc(N=C3c4ccccc4-c4ccccc43)cc1)c1ccccc1-2 | / | / | 44.5* | -8.1
COc1ccc(/C=C/C2=CCN(C)CC2)c(O)c1 | / | / | / | -5.4
OCCNc1nc(Nc2ccc(F)cc2)nc2ccccc12 | / | / | 8.5 | -68.2
O=C(Nc1nc2c(Br)cc(Br)cc2c(=O)s1)c1ccco1 | i | i | 12.8 | 65.2*
CCC(C)(C)n1nnnc1C(C(C)C)N(Cc1cc2cc(C)cc(C)c2[nH]c1=O)CC1CCCO1 (configuration not stated) | / | / | 7.7 | 3.7
CN1CCN(C(=O)CN(c2cccc(Cl)c2)S(C)(=O)=O)CC1 | / | / | 7.4 | -17.4
Cc1ccc(C(=O)N(CCCO)Cc2cc3cc(C)ccc3[nH]c2=O)cc1 | / | / | 4.3 | -4.2
O=C(CN(C(=O)CCn1ncc2ccccc21)c1cccc(F)c1)NC1CCCC1 | / | / | 4.6 | 3.8
CCn1c(=O)c2c(nc(SCc3c(F)cccc3Cl)n2C)n(C)c1=O | / | / | 9.9 | -41.0
SMILES | CHT allo act | CHT inh | PGE2 EP2 inh | EP2 modulator
Cc1ccccc1-n1nnnc1SCC(N)=O | i | i | 15.9 | 13.1
CCCC(c1nnnn1C(C)(C)C)N(Cc1cccs1)Cc1cc2c(C)cc(C)cc2[nH]c1=O (configuration not stated) | / | / | 5.9 | 33.5
CCN(CC)c1ccc(/C=c2/sc3nnc(-c4ccccc4C)n3c2=O)cc1 | i | i | 48.1* | 11.5
COc1cc(SC)ccc1C(=O)Nc1nnc(CCc2ccccc2)s1 | / | / | 13.5 | -5.2
Cc1cc(C)nc(NC(=NCCc2c[nH]c3ccccc23)NC(=O)Nc2ccc(Cl)cc2)n1 | i | i | 2.3 | 0.9
O=C([O-])c1cc(-c2ccccc2)cc(-c2ccccc2)[n+]1Cc1ccccc1 | 6.79* | i | / | /
